# In PubChem BioAssay AID463212 (Sanford-Burnham Center for Chemical Genomics, 2010):
# Hit rate of the full screen: of about 330,000 compounds, about 4,400 (1.3%) were called active. The sample as a whole holds a higher share of actives than the screen did. Values without a mark were called inactive.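 The calls were made as follows: active = growth inhibition of the mutant yeast at or above 50%; inactive = the rest.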
# Assay: growth inhibition of tim23-1 ts yeast – luminescence, uHTS, primary screen (AID 463212);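 also: temperature-sensitive mutant grown at 25 °C; plate controls were DMSO-treated mutant yeast for no effect and medium wells lacking yeast for full effect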
# Settings: S. cerevisiae tim23-1 growth, BacTiter-Glo luminescence, 24 h; at 20 µM; stronger effect = higher value
row,Structure (SMILES),inhibition
1,COc1ccc(/C(O)=C2/C(=O)C(=O)N(CC3CCCO3)C2c2ccc(OC)c(OC)c2)cc1 (stereo not drawn),-1.19%
2,O=Cc1cn(-c2ccccc2)nc1-c1ccccn1,58.8% (active)
3,CCOc1cc(/C=N/Nc2cc(C)nc3ccc(C)cc23)ccc1O,37.3%
4,CC(=O)Oc1ccc(N(C(C)=O)S(=O)(=O)c2ccc3ccccc3c2)cc1Br,59.3% (active)
5,CC(Sc1nc2cc(Cl)ccc2s1)C(=O)Nc1ccc2c(c1)OCO2 (stereo not drawn),32%
6,COc1ccc(Cl)cc1NC(=O)CN(C)C(=O)c1cc(-c2cccs2)nn1-c1ccccc1,25.9%
7,Cc1ccc(NC(=O)c2nc[nH]c2C(=O)N2CCCCC2)c(C(=O)c2ccccc2)c1,6.29%
8,CC[C@]1(C(=O)OC)[C@H]2C(=O)N(Cc3ccccc3)C(=O)[C@H]2[C@H]2CN=C(SCc3ccccc3)N21,37.7%
9,CCC[C@H]1CCCC/C=C\CCCC(=O)OCCN1C(=O)OC(C)(C)C,9.84%
10,CSc1ncnc2sc(C)c(C)c12,-2.76%
11,c1ccc(-c2nc(NCc3ccco3)c3ccccc3n2)cc1,53% (active)
12,O=C(Nc1nnc(SCc2c(Cl)cccc2Cl)s1)c1cccc([N+](=O)[O-])c1,-8.16%
13,S=C(NNC(=S)NC1CC2CCC1C2)NC1CC2C=CC1C2 (stereo not drawn),13.8%
14,Clc1ccc(Cc2nnc(-c3cccs3)o2)cc1,15%
15,CCc1ccccc1NC(=O)CN(c1ccc(OC)cc1OC)S(=O)(=O)c1ccccc1[N+](=O)[O-],50.4% (active)
16,COc1ccc(OC)c(NC(=O)CN(Cc2ccc(Cl)cc2)S(C)(=O)=O)c1,9.4%
17,O=C(/C=C/c1cccc(C(F)(F)F)c1)N1CCN(c2ccccn2)CC1,37.6%
18,CC(C)(C)OC(=O)NCCCC1=CC2=CC(=O)C(C)(OC(=O)c3ccco3)C(=O)C2=CO1 (stereo not drawn),13.3%
19,COc1ccc(C(=O)NCC(=O)N/N=C/c2ccc([N+](=O)[O-])o2)cc1OC,87.3% (active)
20,CCC(=O)N1CCC(C(N)=O)(N2CCCCC2)CC1,-3.89%
21,NS(=O)(=O)c1ccc(CCNC(=O)NC2CCCCC2)cc1,8.17%
22,COc1cc2c(C(=O)N(C)c3cc(Cl)ccc3OC)cn(C)c(=O)c2cc1OC,10%
23,Cc1ccc2c(c1)c1ncnc(N3CCc4ccccc4C3)c1n2C,51% (active)
24,Cc1ccc(C(=O)O/N=C(\N)c2ccccn2)cc1Cl,6.93%
25,O=C(c1ccccn1)c1ncc(C(F)(F)F)cc1Cl,3%
26,CC1CCC2(CC1)NC(=O)N(Cc1nnc(-c3cccs3)o1)C2=O (stereo not drawn),8.03%
27,COc1cc2c(cc1OC)C(/C=C/c1ccco1)=NCC2,-9.38%
28,COc1ccc2sc(-c3ccccc3OC)c(-c3ccc(OCCN4CCCC4)cc3)c2c1,-0.331%
